# In PubChem BioAssay:
# For some of these results: Potency and affinity values are given separately. The source made the active and inactive calls.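 The calls were made as follows, unless noted: active = primary screen active and over 50% activation in each of two duplicate runs; inactive = the rest.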
# Columns and labels:
# [1] = tested on: TRPC4 beta (transient receptor potential cation channel C4), mouse; test: activators of mouse TRPC4 channel, confirmation, cell-based, Fluo4 calcium, HEK293 TRPC4beta/mu-opioid, duplicates, 10 µM (AID 2426;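 active = fluorescence ratio normalized to control raised more than 50% in primary screen plus both repeat runs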;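 as to activation: percent rise of integrated ratio over buffer wells lacking compound which define 0%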); details: Fluo4 calcium fluorescence, at 10 µM; stronger effect = higher value
# [2] = tested on: transient receptor potential cation channel C4 beta (TRPC4), mouse; test: activators of mouse TRPC4 channel, confirmation, cell-based, second round, Fluo4, HEK293 TRPC4beta/mu-opioid, 1 µM (AID 2461); details: Fluo4 calcium fluorescence, at 1 µM; stronger effect = higher value;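 as to activation: 0% = wells without test compound as baseline of integrated fluorescence ratio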
# [3] = tested on: TRPC4 (transient receptor potential cation channel C4 beta), mouse; test: positive allosteric modulators of mouse TRPC4, confirmation, cell-based, second round, Fluo-4, HEK293 TRPC4beta/mu-opioid, 1 µM (AID 2554;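 active = primary screen hit whose fluorescence ratio, in both repeats, exceeds the weak agonist control mean by 3 SD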); details: DAMGO EC20, Fluo-4 calcium flux, at 1 µM; stronger effect = higher value
# [4] = tested on: TRPC4 beta (transient receptor potential cation channel C4), mouse; test: positive allosteric modulators of mouse TRPC4, confirmation, cell-based, Fluo-4, HEK293 TRPC4beta/mu-opioid (AID 2555;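 active = primary screen hit whose calcium fluorescence ratio, in both repeats, exceeds the weak agonist control mean by 3 SD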); details: DAMGO EC20, Fluo-4 calcium flux, at 10 µM; stronger effect = higher value
# [5] = target: Short transient receptor potential channel 4 (Mus musculus) (UniProt Q9QUQ5); test: inhibitors of mouse TRPC4 channel, confirmation, cell-based, Fluo4, HEK293 TRPC4beta/mu-opioid (AID 2636;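 active = calcium signal cut by more than 3 SD below the full-agonist control yet still positive, in both repeats and the earlier primary screen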); details: DAMGO, Fluo4 calcium flux, at 10 µM; stronger effect = higher value
# Short transient receptor potential channel 4 (Mus musculus), sequence (Q9QUQ5 whole entry, looked up): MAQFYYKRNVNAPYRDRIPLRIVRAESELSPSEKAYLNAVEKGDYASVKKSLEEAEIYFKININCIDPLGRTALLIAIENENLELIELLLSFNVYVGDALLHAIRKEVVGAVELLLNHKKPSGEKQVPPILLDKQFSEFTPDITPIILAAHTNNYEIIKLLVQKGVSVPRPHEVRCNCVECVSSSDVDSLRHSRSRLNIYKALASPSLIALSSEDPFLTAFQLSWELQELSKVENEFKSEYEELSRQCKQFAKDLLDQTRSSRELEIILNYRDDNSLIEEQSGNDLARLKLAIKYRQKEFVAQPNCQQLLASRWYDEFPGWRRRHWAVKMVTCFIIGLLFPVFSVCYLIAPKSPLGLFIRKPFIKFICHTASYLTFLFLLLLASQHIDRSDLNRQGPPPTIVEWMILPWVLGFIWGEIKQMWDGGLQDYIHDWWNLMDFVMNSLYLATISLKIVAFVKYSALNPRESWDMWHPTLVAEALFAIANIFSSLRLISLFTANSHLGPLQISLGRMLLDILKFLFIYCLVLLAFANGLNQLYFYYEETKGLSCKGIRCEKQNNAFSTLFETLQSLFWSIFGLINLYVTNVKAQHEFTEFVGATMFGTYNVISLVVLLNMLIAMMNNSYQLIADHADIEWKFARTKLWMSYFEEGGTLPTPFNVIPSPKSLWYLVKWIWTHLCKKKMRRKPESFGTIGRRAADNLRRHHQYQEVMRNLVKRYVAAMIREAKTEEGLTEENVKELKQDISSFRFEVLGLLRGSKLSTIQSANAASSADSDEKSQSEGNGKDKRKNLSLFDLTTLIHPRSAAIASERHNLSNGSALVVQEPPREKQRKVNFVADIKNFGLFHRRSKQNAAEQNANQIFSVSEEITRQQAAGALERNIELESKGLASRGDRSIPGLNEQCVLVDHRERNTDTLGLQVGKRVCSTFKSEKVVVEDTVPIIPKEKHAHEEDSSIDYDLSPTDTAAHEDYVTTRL
# [6] = target: Short transient receptor potential channel 4 (Mus musculus) (UniProt Q9QUQ5); test: inhibitors of mouse TRPC4 channel, confirmation, cell-based, second round, Fluo4, HEK293 TRPC4beta/mu-opioid, 1 µM (AID 2637;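 active = calcium signal ratio cut to more than 3 SD under the fully stimulated control mean yet still positive, in both repeats and the primary screen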); details: Fluo4 calcium flux, DAMGO, at 1 µM; stronger effect = higher value
# [7] = target: Short transient receptor potential channel 4 (Mus musculus) (UniProt Q9QUQ5); test: TRPC4 positive allosteric modulators, dose response, cell-based, HEK293 TRPC4/mu-opioid, Fluo-4 calcium, EC20 DAMGO (AID 434941;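 active = earlier screen potentiator hit that boosts the TRPC4 ion channel at some dose, with a dose response; inactive = no potentiation, no dose response, or not a prior hit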;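 also: calcium entry triggered by an EC20 dose of DAMGO at the co-expressed mu-opioid receptor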)
# [8] = target: Short transient receptor potential channel 4 (Mus musculus) (UniProt Q9QUQ5); test: mouse TRPC4 channel inhibitors, dose response, cell-based, HEK293 TRPC4/mu-opioid, Fluo-4 calcium (AID 434942;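 active = primary screen inhibitor hit that blocks the TRPC4 channel at some tested dose, yielding a dose curve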)
# [9] = target: Short transient receptor potential channel 6 (Mus musculus) (UniProt Q61143); test: inhibition of mouse TRPC6 channel, confirmation, selectivity assay for TRPC4 inhibitor project, cell-based, HEK293, membrane potential dye, duplicate (AID 434948;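 active = active in primary screen and both duplicates, each dropping signal beyond three positive-control SD with fluorescence still positive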); details: HEK293 TRPC6, membrane potential dye fluorescence, at 10 µM; inhibition: stronger effect = higher value, stimulated with maximal-effect acetylcholine unless noted; outcome: stimulated with maximal-effect acetylcholine unless noted
# Short transient receptor potential channel 6 (Mus musculus), sequence (Q61143 whole entry, looked up): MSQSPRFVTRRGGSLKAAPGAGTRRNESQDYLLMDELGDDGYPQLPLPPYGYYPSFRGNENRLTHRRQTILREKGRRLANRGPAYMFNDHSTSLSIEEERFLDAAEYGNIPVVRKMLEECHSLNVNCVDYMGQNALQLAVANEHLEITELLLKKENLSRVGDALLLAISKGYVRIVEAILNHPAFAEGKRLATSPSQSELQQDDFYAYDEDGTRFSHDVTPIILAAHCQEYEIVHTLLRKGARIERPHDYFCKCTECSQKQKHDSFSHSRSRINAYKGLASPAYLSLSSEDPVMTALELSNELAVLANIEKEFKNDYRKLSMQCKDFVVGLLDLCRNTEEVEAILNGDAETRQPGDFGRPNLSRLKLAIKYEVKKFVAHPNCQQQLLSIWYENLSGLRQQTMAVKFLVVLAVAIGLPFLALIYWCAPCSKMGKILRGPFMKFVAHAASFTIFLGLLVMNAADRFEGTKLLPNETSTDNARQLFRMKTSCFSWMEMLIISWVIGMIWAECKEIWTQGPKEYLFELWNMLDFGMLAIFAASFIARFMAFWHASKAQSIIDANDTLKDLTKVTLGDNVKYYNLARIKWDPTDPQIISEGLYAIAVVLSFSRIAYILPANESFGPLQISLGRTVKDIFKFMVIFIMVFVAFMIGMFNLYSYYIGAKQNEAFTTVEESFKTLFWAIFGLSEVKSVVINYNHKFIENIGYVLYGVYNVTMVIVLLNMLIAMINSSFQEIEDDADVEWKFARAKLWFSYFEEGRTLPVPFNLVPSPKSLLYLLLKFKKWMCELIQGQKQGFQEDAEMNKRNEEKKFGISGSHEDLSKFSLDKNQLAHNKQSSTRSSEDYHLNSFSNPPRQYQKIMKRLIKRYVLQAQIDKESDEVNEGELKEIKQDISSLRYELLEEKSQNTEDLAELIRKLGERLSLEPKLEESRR
# [10] = target: Short transient receptor potential channel 6 (Mus musculus) (UniProt Q61143); test: activation of mouse TRPC6 channel, confirmation, selectivity assay for TRPC4 activator project, cell-based, HEK293, membrane potential dye, duplicate (AID 434950;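 active = membrane potential signal rise above negative control mean plus 3 SD in both duplicates, also active in the earlier TRPC4 screen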;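 as to activation: 0% = buffer only wells and 100% = acetylcholine maximal-effect wells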); details: HEK293 TRPC6, membrane potential fluorescence, at 10 µM; stronger effect = higher value
# [11] = target: Short transient receptor potential channel 6 (Mus musculus) (UniProt Q61143); test: TRPC6 potentiation by TRPC4 potentiator hits, confirmation, selectivity assay for TRPC4 potentiator project, HEK293 cells, membrane potential dye, duplicate (AID 434952;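 active = compound raising the membrane signal above positive-control mean plus 3 SD in both repeats, and a primary screen hit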); details: HEK293 TRPC6, membrane potential dye fluorescence, at 10 µM; maximal acetylcholine added after compound unless noted
# [12] = target: Short transient receptor potential channel 4 (Mus musculus) (UniProt Q9QUQ5); test: calcium flux activators in TRPC4/5HT1a cells, counter-screen for TRPC4 activator project, cell-based, second counter screen, HEK293 TRPC4/5HT1a, Fluo-4 (AID 434977;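 active = calcium signal rise above buffer-control mean plus 5 SD in both duplicates, and also a hit in the primary screen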;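 as to activation: plate controls were assay buffer for no effect and maximal serotonin response for full effect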); details: Fluo-4 calcium flux, at 10 µM; stronger effect = higher value
# [13] = calcium flux inhibitors in TRPC4/5HT1a cells, confirmation, counter-screen for TRPC4 inhibitor project, cell-based, second counter screen, HEK293 TRPC4/5HT1a, Fluo-4 (AID 434978;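 active = primary screen active whose calcium signal fell more than 3 SD beyond the full-serotonin control mean in both duplicate plates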;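 also: serotonin given first at submaximal then at maximal dose after compound preincubation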); details: Fluo-4 calcium flux, at 10 µM; inhibition: stronger effect = higher value, serotonin added to trigger calcium flux unless noted; outcome: serotonin added to trigger calcium flux unless noted
# [14] = tested on: TRPC4 (mouse), co-expressed with 5HT1a in HEK293; test: calcium flux potentiators in TRPC4/5HT1a cells, confirmation, counter-screen for TRPC4 potentiator project, cell-based, second counter screen, HEK293 TRPC4/5HT1a, Fluo-4 (AID 434979;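 active = signal rise over 3 SD above mean of control wells given weak agonist, in both repeats and first screen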); details: Fluo-4 calcium flux, at 10 µM; outcome: serotonin added at its EC20 dose unless noted; potentiation: stronger effect = higher value, serotonin added at its EC20 dose unless noted
# [15] = calcium flux activation in mu-opioid HEK293 cells, confirmation, counter-screen for TRPC4 activator project, cell-based, HEK293 mu-opioid receptor line (AID 449723;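 active = hit in primary screen, with calcium signal over 5 SD above buffer well mean in both duplicates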;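 also: counter screen cells carry the mu-opioid receptor alone and lack TRPC4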); details: Fluo-4 calcium fluorescence, at 10 µM; stronger effect = higher value
# [16] = calcium flux enhancement in mu-opioid HEK293 cells, confirmation, counter-screen for TRPC4 allosteric potentiator project, cell-based, HEK293 mu-opioid receptor line (AID 449724;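 active = calcium signal rise more than 3 SD above the low-dose agonist control mean, in both duplicate plates and the primary screen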); details: Fluo-4 calcium flux, at 10 µM; compound added before EC20 DAMGO stimulus unless noted
compound,measurement,setting,value
O=C(c1ccc2c3c(cccc13)CC2)C1CCCN(CC2CC2)C1 (configuration not stated),activation,[1],164% (active)
same,activation,[2],79% (active)
same,outcome,[3],inactive
same,outcome,[4],inactive
same,outcome,[5],inactive
same,outcome,[6],inactive
same,outcome,[7],inactive
same,outcome,[8],inactive
same,outcome,[9],inactive
same,activation,[10],75.5% (active)
same,outcome,[11],inactive
same,activation,[12],61.9% (active)
same,outcome,[13],inactive
same,outcome,[14],inactive
same,outcome,[15],inactive
same,outcome,[16],inactive
COc1ccc(C(CNC(=O)c2ccc3c(c2)CCC3)N(C)C)cc1 (configuration not stated),activation,[1],237% (active)
same,activation,[2],142% (active)
same,outcome,[3],inactive
same,outcome,[4],inactive
same,outcome,[5],inactive
same,outcome,[6],inactive
same,outcome,[7],inactive
same,outcome,[8],inactive
same,outcome,[9],inactive
same,activation,[10],76.5% (active)
same,outcome,[11],inactive
same,outcome,[12],inactive
same,outcome,[13],inactive
same,outcome,[14],inactive
same,activation,[15],12.1% (active)
same,outcome,[16],inactive
Cn1cc[n+](C)c1P(=S)(c1ccccc1)c1ccccc1,outcome,[1],inactive
same,outcome,[2],inactive
same,outcome,[3],inactive
same,outcome,[4],inactive
same,outcome,[5],inactive
same,outcome,[6],inactive
same,outcome,[7],inactive
same,outcome,[8],inactive
same,outcome,[9],inactive
same,outcome,[10],inactive
same,outcome,[11],inactive
same,outcome,[12],inactive
same,outcome,[13],inactive
same,outcome,[14],inactive
same,outcome,[15],inactive
same,outcome,[16],inactive
COc1ccc2c(c1O)[C@]13CCN(C)[C@H](C2)[C@@H]1CCC(=O)C3,activation,[1],82% (active)
same,activation,[2],99% (active)
same,outcome,[3],inactive
same,outcome,[4],inactive
same,outcome,[5],inactive
same,outcome,[6],inactive
same,outcome,[7],inactive
same,outcome,[8],inactive
same,outcome,[9],inactive [setting not given]
same,activation,[10],29.5% (active)
same,outcome,[11],inactive [setting not given]
same,outcome,[12],inactive
same,outcome,[13],inactive [setting not given]
same,outcome,[14],inactive [setting not given]
same,outcome,[15],inactive
same,outcome,[16],inactive [setting not given]
CC[C@@H](CO)NC(=O)[C@@H]1C=C2c3cccc4c3c(cn4C)C[C@H]2N(C)C1,activation,[1],107% (active)
same,activation,[2],57% (active)
same,outcome,[3],inactive
same,outcome,[4],inactive
same,outcome,[5],inactive
same,outcome,[6],inactive
same,outcome,[7],inactive
same,outcome,[8],inactive
same,outcome,[9],inactive [setting not given]
same,outcome,[10],inactive
same,outcome,[11],inactive [setting not given]
same,activation,[12],147% (active)
same,outcome,[13],inactive [setting not given]
same,outcome,[14],inactive [setting not given]
same,outcome,[15],inactive
same,outcome,[16],inactive [setting not given]
O=[N+]([O-])c1ccc(N2CCNCC2)cc1NC1CC1,activation,[1],64% (active)
same,activation,[2],67% (active)
same,outcome,[3],inactive
same,outcome,[4],inactive
same,outcome,[5],inactive
same,outcome,[6],inactive
same,outcome,[7],inactive
same,outcome,[8],inactive
same,outcome,[9],inactive
same,outcome,[10],inactive
same,outcome,[11],inactive
same,activation,[12],26.6% (active)
same,outcome,[13],inactive
same,outcome,[14],inactive
same,outcome,[15],inactive
same,outcome,[16],inactive
CN1CCN(c2ccc([N+](=O)[O-])c3cccnc23)CC1,activation,[1],85% (active)
same,activation,[2],78% (active)
same,potentiation,[3],33% (active)
same,potentiation,[4],26% (active)
same,outcome,[5],inactive
same,outcome,[6],inactive
same,outcome,[7],inactive
same,outcome,[8],inactive
same,outcome,[9],inactive
same,outcome,[10],inactive
same,outcome,[11],inactive
same,activation,[12],25.7% (active)
same,outcome,[13],inactive
same,potentiation,[14],16.9% (active)
same,outcome,[15],inactive
same,outcome,[16],inactive
